# The entries come from a sample that favours hits as a whole.
# Tg IFNy HTS: T. gondii growth inhibition under IFN-gamma; Toxoplasma gondii growth in IFN-gamma-treated host cells; active compounds read low; activity change, negative = inhibition, % (no concentration beside the values); 69,000 tested, 3.8% active; AID 1259416; in the data active = activity change below about -70%, passing the limit was not always enough;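 note: host cells are HeLa cells infected with Toxoplasma gondii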
# Numbers without * were called inactive; ! = not confirmed by another sample.
SMILES,Tg IFNy HTS
Cc1ccc(-c2coc(-c3ccc(NC(=O)C(C)C)cc3)n2)cc1,5
COc1cc(NC(=O)c2nc(-c3cccc(F)c3)n3c2CCCCC3)cc(OC)c1OC,-105*
CCS(=O)(=O)N1CCC2(CC1)OC(=O)C(C)=C2C(=O)NCCCN1CCCC1,29
CCc1cnc(N2CCC3(CC2)OC(C(=O)NCC(C)C)Cn2ccnc23)nc1 (stereo not given),-103*
COC(=O)C[C@](O)(CCCC(C)(C)O)C(=O)O[C@@H]1C(OC)=C[C@]23CCCN2CCc2cc4c(cc2[C@H]13)OCO4,-82*
COc1ccc2c(c1)CC/C2=N/OC(=O)c1cc(SC)ccc1Cl,-91*
OC1(c2ccc(Cl)c(Cl)c2)CSc2nc3cc(C(F)(F)F)ccc3n21 (stereo not given),-84*
O=C(c1ccccn1)N1Cc2nccn2CC(CN2CCCC2)C1 (stereo not given),3
NCC1Cc2cc(-c3ccccc3OCCn3ccnc3)cc(Cl)c2O1 (stereo not given),-81*
CCOc1ccc(Nc2nc(-c3nnc(-c4cccc(C)c4)o3)nc3ccccc23)cc1,36
Cc1cccc(C2c3[nH]c4ccccc4c3CCN2C(=O)c2cccc(F)c2F)n1 (stereo not given),-13
Cc1ccc(C(=O)N2CCC3(CCC(COCC4CC4)N3C)CC2)cc1 (stereo not given),-3
Cc1ccc(C)c(NC(=O)Cn2cc(C#N)c3ccccc32)c1,10
Cc1ccccc1CNC(=O)N1CC[C@H]2CN(CC(=O)N(C)C)S(=O)(=O)[C@@H]2CC1,-6
COCCN(CCOC)C(=O)c1cc(-c2cnc(N(C)C)nc2)cn1CC1CC1,-2
C#C[C@]1(O)CCC2C3CCC4=CC(=O)CCC4C3C(=C)CC21CC (stereo not given in full),0
COC(=O)[C@H]1C[C@@H](O)CCN1S(=O)(=O)c1c(C)cc(OC)c(C)c1C,-1
Cc1nc(-c2ccc3c(c2)OCO3)cc(C(C)C)n1,-72*
CSc1nc(-c2ccc(Cl)cc2)nc(N)c1-c1ccccc1,207
Cc1cccc(-c2nnc(-c3nc(NCc4ccc(F)cc4)c4ccccc4n3)o2)c1,-59
O=C(Nc1ccccc1)Nc1nc(=O)c2ccccc2s1,143
COc1ccc(-c2nc(C)c(CCNC(=O)C(=O)Nc3ccccc3)s2)cc1,1
OC[C@H]1O[C@@H](n2cnc3c(NCc4ccco4)ncnc32)[C@H](O)[C@@H]1O,-83*
N#Cc1ccc(N2CCC3(CC2)CC(Oc2cccnc2)CO3)cc1 (stereo not given),-51
C[C@]12CCC3c4ccc(O)cc4CCC3C1CC[C@@H]2O (stereo not given in full),-74*
SMILES,Tg IFNy HTS
CCOC(=O)c1c(NC(=O)CSc2nc(C)cc(C)n2)sc2c1CCC2,-44
CCN1CCOCC12CCN(C(=O)c1cnccn1)CC2,-11
O=C(NCc1csc(N2CCOCC2)n1)c1cccc2ccnn12,33
CC(C)C(CNC(=O)c1cc(N2CCOCC2)nc2ccccc12)N1CCOCC1 (stereo not given),-5
NC(c1ccccc1)c1cc2ccccc2cn1 (stereo not given),-17
CCc1ccc(CNC(=O)c2c(O)c3cccnc3n(-c3ccccc3)c2=O)cc1,-63
CCCCSc1nc2sc3c(c2c(=O)n1-c1ccc(C)cc1)CCC3,-19
Cc1cc(F)ccc1NC(=O)Cn1ncc2c(N3CCN(c4ccccc4)CC3)ncnc21,13
COc1cccc(S(=O)(=O)N2CCCCN3[C@H](C2)[C@@H](c2ccc(C#CCC(C)C)cc2)[C@@H]3CO)c1,-33
CC[C@H](C)[C@H]1O[C@]2(CC[C@@H]1C)C[C@@H]1C[C@@H](C/C=C(\C)[C@@H](O[C@H]3C[C@H](OC)[C@@H](O[C@H]4C[C@H](OC)[C@@H](O)[C@H](C)O4)[C@H](C)O3)[C@@H](C)/C=C/C=C3\CO[C@@H]4[C@H](O)C(C)=C[C@@H](C(=O)O1)[C@]34O)O2,-87*!
CC(C)N(C)Cc1n[nH]c2c1CCN(C(=O)c1csnn1)C2,-7
Fc1ccc(CNC(=S)NC(Cc2ccccc2)c2ccccc2)cc1 (stereo not given),-94*
CSc1nc(N)nc(-c2cccnc2)n1,5
Cc1nn(C(=O)c2ccccc2)c2c1C(=O)CC(C)(C)C2,-30
Cc1ccccc1CC(=O)Nc1ccc(-c2nc(Cn3cccn3)c(C)o2)cc1,32
CCOc1ccc(NC(=O)C2=C(C)C(=O)OC23CCN(Cc2ccccc2)CC3)cc1,30
c1ccc2c(CC3=NCCN3)cccc2c1,-1
O=C1C(Cc2ccccc2)N=C2c3ccccc3N=C(SCc3cc(=O)n4cc(Cl)ccc4n3)N12 (stereo not given),1
CS(=O)(=O)NCc1cn2c(n1)CN(C1CCOC1)CC2 (stereo not given),-23
Cc1noc(-c2cc(=O)n(CC(=O)Nc3cccc(Cl)c3)c3ccccc23)n1,-10
O=C(C1CC2(CO1)CN(Cc1ccccc1)c1ccccc12)N1CCCC1 (stereo not given),-31
COc1ccccc1-c1nc(CN(c2ccccc2OC)S(=O)(=O)c2ccccc2)c(C)o1,13
CN1CCN(Cc2ccc(-c3ccc(C(N)=O)cc3)nc2)CC1,-2
CSc1sc(C(=O)Nc2cc(C(F)(F)F)cc(C(F)(F)F)c2)c2c1C=CCC2,-55
O=C(CCc1c[nH]c2ccccc12)N1CCN(C(=O)c2cc(-c3ccncc3)n[nH]2)CC1,-20
SMILES,Tg IFNy HTS
O=C(Cc1c(F)cccc1Cl)NC(=O)NCCc1c(F)cccc1Cl,-83*
COc1ccc(C(=O)NCCc2sc(-c3cccc(C)c3)nc2C)cc1,224
CC(C)(C)c1ccc2[nH]c3c(c2c1)CCCC3=O,-84*
Cc1nonc1CN(C)C(=O)c1ccc(=O)n(CC(=O)NCc2ccc(F)cc2)c1,9
Cc1[nH]c2ccccc2c1CCNC(=O)c1cccs1,29
COc1cccc(Cn2c3c(cc(-c4ccncc4)c2=O)CN(C(=O)C(C)N2CCOCC2)CC3)c1 (stereo not given),-2
COc1ccc(S(=O)(=O)Nc2ccc3c(c2)C(=O)N([C@@H](C)CO)C[C@H](C)[C@@H](CN(C)Cc2ccc(C(F)(F)F)cc2)OCCCC[C@H](C)O3)cc1,-129*
Cc1cccc(N2CC3(CCN(C(=O)c4cnc5ccccc5c4)C3)CC2=O)c1 (stereo not given),-63
c1ccc2c(Cc3c[nH]c4ccccc34)c[nH]c2c1,10
O=C([C@@H]1CCS(=O)(=O)[C@H]2CN(Cc3ccccc3)C[C@@H]12)N1CCOCC1,3
COCCN1C2(CCN(C(=O)Cc3cccnc3)C2)c2ccccc2S1(=O)=O (stereo not given),-41
COc1ncc(C(=O)N2CCOC(c3ccc(Cl)c(Cl)c3)C2)cn1 (stereo not given),-15
CCCCN(C1CCN(C(C)=O)CC1)S(=O)(=O)c1ccc2[nH]c(=O)ccc2c1,87
CCCc1cc(CNC(=O)c2cc(-c3cccs3)no2)on1,-4
O=C(Nc1cc(Cl)ccc1O)c1ccccc1CN1CCOCC1,155
O=C(c1ccc(-c2ccoc2)nc1)N1CCC(Oc2cccnc2)CC1,0
Clc1ccc(-c2cc(-c3cccs3)c(-c3ccccc3)o2)cc1,141
CCCn1c(=O)c(C(=O)NCCN(CC)CC)c(O)c2ccccc21,-32

# Screening data as filed in PubChem.
